Pf growth 96h: P. falciparum growth inhibition at 96 hours; P. falciparum luciferase reporter growth, 96 h; Potency, µM (series often up to 28.7 µM), for inactives: top-dose activity change, negative = inhibition, hits mostly inhibitors; actives 6.9% (n = 320,000); further: on the % scale 0 is the no-effect control and ±100 the full control effect
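Erythrocytes infected with luciferase-expressing P. falciparum were dispensed at 2% hematocrit and 0.05% parasitemia (final), then incubated with compounds 96 hours at 37 C in 5% CO2. Luminescence after detection reagent addition reported growth.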
AMA1 RON2 block: inhibitors of Plasmodium falciparum AMA1-RON2 interaction; actives 0.2% (n = 360,000); Potency, µM (top dose mostly 58.2 µM), without a hit: top-dose activity change, negative = inhibition, most hits filed as inhibitors; AlphaScreen AMA1-biotinylated RON2 peptide binding;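 further: 0% = vehicle wells and -100% = peptide control; nearly all actives have a fitted effect of over 45% in size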
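AMA1 (3D7) with his tag at 25 nM final met compounds first, then biotinylated RON2 peptide at 25 nM; detection used donor plus acceptor beads, 10 µg/mL apiece, read by AlphaScreen after 30 min at room temperature.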
Pf growth 48h: inhibits P. falciparum growth in the first generation, 48 h. P. falciparum luciferase growth in erythrocytes, 48 h. Potency, µM (series often up to 28.7 µM), for the others: top-dose activity change, negative = inhibition, usual class: inhibitors. AID 504832. actives 5.9% (n = 310,000); further: on the % scale 0 is the no-effect control and ±100 the full control effect
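Luciferase-expressing parasites in RBCs, 2% Hct / 0.1% parasitemia final; RPMI 1640 + 0.5% Albumax; 37 C, 5% CO2, one generation; luminescence read-out, lower signal = inhibition.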
NS1 inh: blocks influenza NS1 protein function. Potency, µM (titrated, usually from 46.1 µM), inactives show top-dose activity, positive = more growth. actives 0.4% (n = 270,000). AID 2326; calls by dose curve; further: actives are rising curves; nearly all actives have a fitted effect of over 50% in size
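Read-out: OD600 growth recovery of NS1-expressing budding yeast. Cells grown overnight at 30C in -URA glucose medium, washed, resuspended and diluted 1:100 in 2% galactose assay medium, pH 6.0. Same strain lacking NS1 served as positive control.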
HCV inh: HCV inhibition; Huh7.5.1 HCVcc-Cre infection, luciferase reporter, 44 h; Potency, µM (top dose mostly 41.8 µM), inactives show top-dose activity change, negative = inhibition, actives largely listed as inhibitors; actives 3.4% (n = 340,000); AID 651820; further: on the % scale 0 is the no-effect control and ±100 the full control effect
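Infectious HCV cell culture screen: compound-treated cells (1,000/well, pre-plated 4 h) are infected with HCVcc-Cre at roughly 0.5 moi and grown 44 h. Infection is quantified by luciferase signal after 15 min substrate incubation at room temperature.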
SARS PLpro yeast: SARS-CoV PLP inhibition in yeast. S. cerevisiae expressing SARS-CoV PLpro, growth rescue. AID 485353. Potency, µM (doses to about 32.9 µM), without a hit: at the highest dose activity, positive = growth rescue, usual class: activators. actives 0.19% (n = 330,000); calls by dose curve; further: 0% is about no effect; nearly all actives have a fitted effect of over 55% in size
Active calls of the source: *; ? = inconclusive; nt = not tested or not shown; [ ] = dose if it differs, or a comment. Only some compounds are listed: those with a hit (about 12% of all), similar ones and a draw of the others. Unless noted, the call rests on the fitted dose curve; in most records, active means well fitted curve in the direction sought with a large enough effect; inconclusive means small, poorly fitted or top-dose-only effect, or another doubt; inactive means no such curve, though single readings can be large; an effect the other way counts as inactive or inconclusive. Potency means the concentration at half of the fitted maximal effect.

SMILES	Pf growth 96h	AMA1 RON2 block	Pf growth 48h	NS1 inh	HCV inh	SARS PLpro yeast
CC(NC(=O)Cc1ccc(NS(=O)(=O)c2cccc(C(F)(F)F)c2)cc1)c1ccccn1 (centres undefined)	?	-7%	?	21%	?	14%
CC(=O)C1=C(C)NC(SCc2cccc3ccccc23)=C(C#N)C1c1ccco1 (centres undefined)	2.9µM*	21%	10µM*	7%	?	-12%
Nc1nonc1NC(=O)CSc1nc2ccccc2s1	10µM*	0%	19%	-47%	18%	nt
CCCCn1c(N)c(N(CC(C)C)C(=O)C2=NN(c3ccccc3)C(=O)CC2)c(=O)[nH]c1=O	-11%	-2%[11.6 µM]	?	nt	32%	0%
Nc1[nH]c(=S)[nH]c(=O)c1N=Nc1c(Br)cc(S(N)(=O)=O)cc1Br	nt	nt	nt	0%	nt	nt
CCN(C(C)=O)c1cnc(C=NNC(N)=S)c2ccccc12	nt	-27%	nt	nt	6.3µM*	nt
CCN(CC(=O)Nc1cc(S(=O)(=O)N2CCOCC2)ccc1Cl)Cc1ccccc1	12µM*	37%	12µM*	nt	7.9µM*	3%
CC1CC(C)CN(CCCn2c(=S)[nH]c3ccccc3c2=O)C1 (centres undefined)	9%	-9%	nt	4%	-12%	2%
O=C(O)C1CC=CCC1C(=O)N1CCN(c2nc(-c3ccccc3)c3ccccc3n2)CC1 (centres undefined)	nt	7%	?	-2%	?	2%
COc1ccc(NC(=O)c2cc(-c3cccnc3)nc3c(C)c(C)ccc23)c(OC)c1	0.83µM*	-7%	?	8%	13µM*	-1%
CCCc1cc2c(=O)c(-c3cscn3)c(C(=O)OCC)oc2cc1O	-2%	-4%	31%	nt	15%	3%
COc1cc2c(cc1OC)/C(=C/C(=O)c1ccc(F)cc1)NCC2	12µM*	-5%	?	1%	?	-5%
COc1ccc(S(=O)(=O)N2CCCCCC2)cc1C(=O)N(C)Cc1ccc(C)cc1	?	14%	?	nt	?	0%
Cc1noc(C)c1C(=O)N1CCN(c2ccc(OCc3ccccc3)cc2)CC1	-15%	3%	-13%	0%	?	0%
COc1ccc([N+](=O)[O-])cc1N(CC(O)CN1C(=O)NC(C)(C)C1=O)S(=O)(=O)c1ccccc1 (centres undefined)	15µM*	0%	22%	-5%	15%	-3%
CNc1ncnc2ccc(-c3c(C)noc3C)cc12	-17%	nt	-2%	nt	nt	-1%
Cc1nn(CC(=O)Nc2ccc(C(=O)N3CCCC3)cc2)c(=O)c2ccccc12	9.3µM*	0%	6%	-3%	11%	2%
Cc1cccc(C)c1NC(=O)CSc1nnc(-c2ccco2)n1N	?	16%	-1%	9%	12%	3%
CCCCCCCNC1=CC(=O)CC(c2ccco2)C1 (centres undefined)	10µM*	-22%	2.3µM*	-21%	-14%	-37%
Cc1ccccc1C(=O)OCC(=O)Nc1cccc(S(=O)(=O)N2CCCCC2)c1	nt	9%	nt	nt	nt	nt
CCOc1ccccc1OCC(=O)Nc1ccc2[nH]c(=O)[nH]c2c1	-17%	-1%	14%	nt	13µM*	2%
COc1ccccc1NC(=O)CSc1ccc(-c2ccccn2)nn1	?	-20%	?	-118%	?	-19%
O=[N+]([O-])c1nccn1CC(O)CO (centres undefined)	nt	-5%	nt	nt	nt	nt
C#CCOCCOCCOCCNc1nc(N2CCN(C(=O)[C@H](Cc3cc4ccccc4[nH]3)n3cc([C@@H](N)CC(C)C)nn3)CC2)nc(N2CCN(C(=O)[C@H](Cc3cc4ccccc4[nH]3)n3cc([C@@H](N)CC(C)C)nn3)CC2)n1	4.1µM*	-24%	2.6µM*	8%	12%	-3%
O=C(NCC1CCCO1)c1ccc(COc2ccccc2Br)cc1 (centres undefined)	-12%	-16%	3%	-14%	?	0%
CCOc1ccc(/C(O)=C2\C(=O)C(=O)N(c3ccccn3)C2c2ccccc2F)c(C)c1 (centres undefined)	nt	-3%	nt	nt	nt	nt
CC12CC3CC(C)(C1)CC(C(=O)Nc1nncs1)(C3)C2	0%	-10%	9%	1%	4%	0%
CN1c2ccccc2C(C)(C)C12CC(c1cccc(S(=O)(=O)N3CCCC3)c1)=NO2 (centres undefined)	?	2%	10µM*	-15%	?	-20%
CC1=C(C(=O)OC2CCCCC2)C(c2ccc(F)cc2)NC(=O)N1 (centres undefined)	9.3µM*	0%	4%	1%	-9%	-4%

Bioassay records: PubChem, National Center for Advancing Translational Sciences (NCATS)
